Assay outcomes deposited in PubChem BioAssay by National Center for Advancing Translational Sciences (NCATS).
Only some compounds are listed: those with a hit (about 5.9% of all), similar ones and a draw of the others.
TrxR1 substrate: rat thioredoxin reductase 1 substrate activity. O89049. hit rate 0.01% among 390,000. purified TrxR1 substrate turnover, NADPH consumption readout. AID 588456. Potency, µM (titrated, usually from 114 µM), without a hit: top-dose activity change, negative = substrate turnover; further: potency means the concentration at half of the fitted maximal effect; nearly all actives have a fitted effect of over 50% in size
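Rat TrxR1, dispensed at 90 nM, was prereduced with 400 uM NADPH (final) for 5 min at ~22 deg C, then incubated with compound 15 min before 400 uM selenite. A first-read NADPH fluorescence drop versus no-compound background flagged substrates.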
Gal4-VP16 FLuc: Gal4-VP16 reporter inhibition counter-screen; hit rate 3.5% among 310,000; Drosophila S2 Gal4-VP16 UAS-luciferase, luminescence, 20 h; Potency, µM (series often up to 53.6 µM), for the others: at the top dose activity, negative = inhibition, hits mostly inhibitors;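 further: Gal4-VP16 expression switched on by copper sulfate through the metallothionein promoter; potency means the concentration at half of the fitted maximal effect; nearly all actives have a fitted effect of over 50% in size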
FBPA coupling cs: counter-screen for Giardia aldolase inhibitors: coupling enzyme system; coupling enzyme system counterscreen, AmpLite Red fluorescence; AID 2472; activity change, negative = inhibition, % at 58.2 µM, hits read low; hit rate 0.67% among 290,000; in the data active means activity change below about -30%
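Final compound at 57.5 uM, incubated 10 min at RT with coupling enzyme reagent (glyceraldehyde-3-phosphate), then 20 min with substrate and AmpLite Red detection. Fluorescence read at 525/598 nm; tests interference with the coupling assay, not aldolase inhibition.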
RORg inh: blocks mouse ROR gamma transcriptional activity | P51450 | Drosophila S2 Gal4-RORgamma UAS-luciferase reporter, 20 h | Potency, µM (series often up to 53.6 µM), for the others: at the top dose activity change, negative = inhibition, actives largely listed as inhibitors | hit rate 5.4% among 310,000 | AID 2551; further: potency means the concentration at half of the fitted maximal effect; nearly all actives have a fitted effect of over 60% in size
Target sequence (P51450 whole entry, looked up, the tested form may be a part): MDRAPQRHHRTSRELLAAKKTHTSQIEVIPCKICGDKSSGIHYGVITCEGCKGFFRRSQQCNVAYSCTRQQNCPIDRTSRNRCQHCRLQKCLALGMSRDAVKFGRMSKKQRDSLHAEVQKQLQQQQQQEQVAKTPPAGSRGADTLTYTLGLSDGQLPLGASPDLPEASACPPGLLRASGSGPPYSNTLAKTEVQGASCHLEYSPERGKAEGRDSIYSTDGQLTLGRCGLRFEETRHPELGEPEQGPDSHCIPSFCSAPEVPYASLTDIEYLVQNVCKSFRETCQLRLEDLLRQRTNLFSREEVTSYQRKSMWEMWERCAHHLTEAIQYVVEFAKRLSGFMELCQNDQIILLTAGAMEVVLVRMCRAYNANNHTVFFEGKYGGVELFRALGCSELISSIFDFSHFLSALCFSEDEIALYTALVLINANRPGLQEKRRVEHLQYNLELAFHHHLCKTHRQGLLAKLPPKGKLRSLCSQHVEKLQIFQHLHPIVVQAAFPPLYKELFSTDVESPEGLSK
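Using a luciferase readout, inhibitors were identified by reduced reporter activity in Drosophila cells coexpressing a copper-inducible Gal4–ROR gamma fusion and UAS-driven Photinus luciferase, incubated 20 hr after 700 uM copper sulfate.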
TrxR1 inh: rat TrxR1 inhibition | O89049 | recombinant rTrxR1, NADPH fluorescence consumption, selenite substrate | Potency, µM (series often up to 114 µM), without a hit: at the top dose activity change, negative = inhibition, most hits filed as inhibitors | hit rate 1% among 390,000; further: potency means the concentration at half of the fitted maximal effect; nearly all actives have a fitted effect of over 65% in size
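Rat TrxR1 (90 nM in the dispensed reagent) was pre-reduced with 400 uM NADPH for 5 min at room temperature, then incubated with compound for 15 min. After 400 uM selenite was added, NADPH fluorescence (Ex 340/Em 450 nm) was followed for 8 min.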
GALK inh: blocks human galactokinase activity. P51570. Purified GALK, Kinase-Glo residual ATP luminescence. Potency, µM (top dose mostly 57.5 µM), for the others: top-dose activity change, negative = inhibition, actives largely listed as inhibitors. hit rate 0.007% among 270,000; further: potency means the concentration at half of the fitted maximal effect
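Human GALK (5 nM) with 35 uM ATP and 100 uM galactose in 20 mM HEPES pH 8.0, 5 mM MgCl2, 60 mM NaCl, 1 mM DTT, 0.01% BSA. After 1 h at room temperature, leftover ATP was read by Kinase-Glo Plus luminescence.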
* = called active by the depositor; ? = inconclusive; . = not tested or not shown; ! = not active in a repeat; [ ] = remark or other dose. Unless noted, the call rests on the fitted dose curve; in most records, active means well fitted curve in the direction sought with a large enough effect; inconclusive means small, poorly fitted or top-dose-only effect, or another doubt; inactive means no such curve, though single readings can be large; an effect the other way counts as inactive or inconclusive. On the % scale 0 is the no-effect control and ±100 the full control effect.

SMILES | TrxR1 substrate | Gal4-VP16 FLuc | FBPA coupling cs | RORg inh | TrxR1 inh | GALK inh
CCOC(=O)Nc1ccc(C(=O)/C=C/c2ccccc2)cc1 | 1.3% | ? | -20.8 | 7.08µM* | 6.1% | 2.9%
CCN(CC)C(=S)S | . | 3.55µM* | . | ? | . | .
CCOc1ccc(-c2cn3ccccc3n2)cc1 | 43.6%[57.1 µM] | ? | -5.3 | 6.31µM* | -1.2%[57.1 µM] | 14.4%
CCc1ccc[n+](-c2[nH]c(=O)sc2/C=N/N=C(\[O-])c2ccncc2)c1 | -17.7% | -8.5% | 3.0 | 20.0% | -18.6% | -7.2%
CCCCn1c(=O)[nH]c(=O)c2c1nc(-c1ccc([N+](=O)[O-])cc1)n2CC | 3.2%[57.1 µM] | 0.4% | 2.0 | 10.7% | -18.4%[57.1 µM] | -0.8%
CNC(=O)COC(=O)CNC(=O)c1cc(Cl)cc([N+](=O)[O-])c1 | 4.6%[57.1 µM] | 17.4% | 1.6 | 5.2% | 18.3%[57.1 µM] | 8.6%
O=c1c2cc(N3CCOCC3)ccc2[nH]c(=S)n1Cc1ccco1 | 4.3%[57.1 µM] | ? | -28.2 | 14.1µM* | 10µM* | 1.4%
Cc1ccc(Cn2c(O)c(N=O)c3ccccc32)cc1 | -9.6% | ? | 3.4 | -23.2% | -5.9% | 4.1%
Cc1cc(C)nc(N/C=C(\C#N)C(=O)c2cccc(CSc3ccccc3)c2)n1 | -4.0% | . | . | . | 0.2% | .
CC(=O)Nc1ccc(S(=O)(=O)NCc2ccncc2)cc1 | -6.4% | 2µM* | 1.3 | 7.08µM* | 8.3% | 6.6%
Cc1ccc(S(=O)(=O)N2CCCCC2)cc1NC(=O)Cn1ncc(Cl)c(Cl)c1=O | 9.2% | . | . | . | 50.1µM* | .
CCN(CC)CCNc1nc2cc(OC)c(OC)cc2c2nc(-c3ccccc3)nn12 | 9.3%[57.1 µM] | -11.6% | 2.1 | -15.7% | 18.4% | -5.6%
Cc1ccc(NC(=O)CSc2cc(=O)n(C)c3ccc(Cl)cc23)c(Br)c1 | -1.2% | . | . | . | 26.7% | .
Cc1ccc(NC(=S)c2nc3ccccc3s2)cc1 | 9.0%[57.1 µM] | 2µM* | . | 1µM* | 14.0%[57.1 µM] | -5.2%
CC1=NN(c2ccccc2)C(=O)C1N=Nc1ccccc1 (configuration not stated) | 9.4%[57.1 µM] | -15.6% | 0.2 | ? | 11.1%[57.1 µM] | 3.7%
CCN(C(=O)COC(=O)/C=C/c1ccc(OC)c(OC)c1)c1c(N)n(Cc2ccccc2)c(=O)[nH]c1=O | 1.7% | . | . | . | -4.5% | .
Cn1c(=O)c2ccccc2n2c(CCC(=O)N3CCN(c4cccc(Cl)c4)CC3)nnc12 | 2.9% | . | . | . | 8.4% | .
COCCNC(=O)c1ccc(Cl)c(Cl)c1 | -5.4% | 5.6% | 0.7 | -16.5% | -5.3% | -0.6%
CNC(=O)CC12CC3CC(CC(C3)C1)C2 | 11.6% | -8.8% | 0.7 | -26.0% | 19.3% | 3.5%
CCc1ccc(-c2cc(C)no2)cc1S(=O)(=O)N1CCN(c2cccc(Cl)c2)CC1 | -1.0%[57.1 µM] | . | . | . | 3.5%[57.1 µM] | .
O=C(COC(=O)C1=COCCO1)Nc1ccc(Cl)cn1 | -0.8% | . | . | . | 4.4% | .
Cc1occc1C(=O)N/N=C/c1ccc(Br)s1 | -8.8% | 10µM* | -0.3 | 6.31µM* | 8.3%[57.1 µM] | -1.8%
Cc1ccc(-c2c(C#N)c(N)nc3c2CCCC3)o1 | 13.3% | 21.3% | 0.9 | 20.5% | 31.6µM* | -1.9%
Cc1ccccc1NC1=C/C(=N\S(=O)(=O)c2ccc(C(=O)O)cc2)c2ccccc2C1=O | -6.1%[57.1 µM] | ? | -43.9* | ? | 4.6%[57.1 µM] | ?
CNC(=S)NNC(=O)c1cccs1 | -11.5%[57.1 µM] | 1.0% | -0.7 | -14.7% | 29.5%[57.1 µM] | -1.5%
SMILES | TrxR1 substrate | Gal4-VP16 FLuc | FBPA coupling cs | RORg inh | TrxR1 inh | GALK inh
CC1Cc2ccccc2N1Cc1ccc([N+](=O)[O-])cc1 (configuration not stated) | 1.7% | -10.5% | -1.6 | 11.8% | -1.1% | -0.6%
CCOc1ccc(S(=O)(=O)NCc2ccncc2)cc1 | 10.7% | 1.5% | 5.5 | 0.0% | 14.6% | -0.3%
O=[N+]([O-])c1cc(S(=O)(=O)C(F)(F)F)ccc1Sc1nc2ccccc2s1 | -7.0% | 6.31µM* | -1.9 | 7.94µM* | 1.58µM* | -0.1%
Cc1ccc(/C=N/NC(=O)c2c(-c3ccccc3)noc2C)o1 | -9.6% | ? | -13.4 | 12.6µM* | 2.3%[57.1 µM] | .
COc1ccc(NC(=O)COC(=O)Cc2cccs2)cc1OC | 3.9% | . | . | . | 23.1% | .
COc1ccc(C(=O)CC(CC(=O)c2ccc(OC)cc2)C(=O)O)cc1 | -7.2%[57.1 µM] | . | . | . | 9.7%[57.1 µM] | .
Cc1nc([N+](=O)[O-])c(Br)n1Cc1ccc(Cl)c(Cl)c1 | -3.8% | ? | -0.1 | 7.08µM* | 10µM* | -11.0%
Cc1cc(C)c(NC(=S)NCCCSC2CCCCC2)c(C)c1 | -0.9% | ? | -0.1 | 2µM* | 7.7%[57.1 µM] | -2.5%
COc1ccc(C)cc1NC(=O)COC(=O)c1ccc2ccccc2n1 | 1.7% | . | . | . | 15.1% | .
COc1c(-c2ccc(O)c(O)c2)oc2cc(O)cc(O)c2c1=O | 0.5% | 11.2µM*! | 1.1 | ? | ? | -6.1%
Cc1ccccc1-c1nc(N2CCN(C)CC2)c2ccccc2n1 | . | 6.1% | 1.5 | -26.2% | . | .
CC1CCCCN1S(=O)(=O)c1ccc(C(=O)Nc2nnc(C3CC3)o2)cc1 (configuration not stated) | -6.0% | 0.316µM* | 1.0 | 0.126µM* | -6.8% | -1.7%
COCCn1c(SCC(=O)NCCc2ccccc2)nc2c([nH]c3ccccc32)c1=O | 1.7% | 3.8% | . | -29.2% | 5.3% | 6.2%
CCCCOc1ncnc2c1[nH]c1ccc(C)cc12 | 10.7% | 10µM* | -3.0 | -24.0% | 21.1% | -0.8%
CCN1C(=O)/C(=C2/Sc3ccccc3N2CC)S/C1=N\c1ncn[nH]1 | 8.3% | 5.01µM* | 5.3 | 11.2µM* | 13.3%[57.1 µM] | -3.0%
COCCNC(=O)c1ccccc1NC(=O)Cc1ccccc1[N+](=O)[O-] | -2.1% | -3.7% | 1.8 | -32.2% | 2.6% | 1.1%
Cc1ccc(CNC(=O)CCCN2C(=S)NC(C)(C)CC2C)cc1 (configuration not stated) | 0.7% | 4.7% | 1.8 | ? | 8.7%[57.1 µM] | 10.2%
Cc1ccsc1-c1nc(-c2ccccc2)c(-c2ccccc2)[nH]1 | 18.8% | ? | 0.2 | 3.98µM* | 14.4% | 3.3%
COc1ccc(-c2nnc(NC(=O)C3CC3)o2)cc1 | 3.2% | 10µM* | 0.9 | 5.01µM* | 7.7% | 0.7%
Cc1cccc(-n2ccnc2CN2CCN(C3CCCC3)C(CCO)C2)c1 (configuration not stated) | 7.0% | -16.3% | 2.6 | -24.7% | 20.4% | 2.0%
Cc1cc(C)cc(NC(=S)N2CCC(c3nc4ccccc4s3)CC2)c1 | -1.4%[57.1 µM] | 11.2µM* | 1.7 | 4.47µM* | 19.7% | -0.4%
